Reference: PubChem BioAssay (EPA / NIEHS)
Several values for one entry are separate records, joined by “and”; a condition that tells them apart may be missing. Equal entries are not always repeated. More than one record can exist for a structure, and the calls need not agree. Activity calls are given as the source filed them. Rule for the calls: active = hit-call score of the fitted dose curve at least 0.9, where 1 is the maximum; inactive = score below 0.9.

Key:
[1] = read-out: Human Leukocyte Antigen - DR isotype (HLADR), HLA-DRA (gene 3122); assay: BSK_BE3C_HLADR: BioMAP Diversity Plus: BE3C Assay for Human Leukocyte Antigen - DR isotype (HLADR) Biomarker Activity (AID 2283032); conditions: primary human bronchial epithelial cells; actives raise or lower the signal
In short: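 Human primary bronchial epithelial cells (BE3C system) exposed to compound for 24 hours; cell-surface HLA-DR measured by ELISA, fitted bidirectionally relative to DMSO. Total protein by SRB in parallel cultures tracked cytotoxicity.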

[2] = read-out: Vascular cell adhesion molecule 1 (VCAM1), VCAM1 (gene 7412); assay: BSK_4H_VCAM1: BioMAP Diversity Plus: 4H Assay for Vascular cell adhesion molecule 1 (VCAM1) Biomarker Activity (AID 2283033); conditions: primary human endothelial cells (HUVEC); actives raise or lower the signal
In short: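 Primary human umbilical vein endothelial cells, 4H stimulation system, treated for 24 h; cell-surface VCAM-1 quantified by ELISA. Bidirectional fitting against DMSO; cytotoxicity tracked by SRB total-protein staining in parallel cultures.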

[3] = read-out: Interferon-gamma inducible Protein 10 (IP10), CXCL10 (gene 3627); assay: BSK_BE3C_IP10: BioMAP Diversity Plus: BE3C Assay for Interferon-gamma inducible Protein 10 (IP10) Biomarker Activity (AID 2283034); conditions: primary human bronchial epithelial cells; actives raise or lower the signal
In short: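 Primary human bronchial epithelial cells, with IP-10 measured by ELISA 24 hours after chemical dosing. Bidirectional fit against DMSO; cytotoxicity checked by SRB total protein staining in parallel cultures.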

[4] = read-out: Monokine induced gamma interferon (MIG), CXCL9 (gene 4283); assay: BSK_BE3C_MIG: BioMAP Diversity Plus: BE3C Assay for Monokine induced gamma interferon (MIG) Biomarker Activity (AID 2283035); conditions: primary human bronchial epithelial cells; actives raise or lower the signal
In short: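 ELISA read-out of MIG in human lung bronchial epithelial primary cultures, 24 h post-dosing. Bidirectional curve fit vs DMSO baseline.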

[5] = read-out: Transforming growth factor beta 1 (TGFb1), TGFB1 (gene 7040); assay: BSK_BE3C_TGFb1: BioMAP Diversity Plus: BE3C Assay for Transforming growth factor beta 1 (TGFb1) Biomarker Activity (AID 2283036); conditions: primary human bronchial epithelial cells; actives raise or lower the signal
In short: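 Primary human bronchial epithelial cells dosed with chemical; TGF-b1 measured by ELISA 24 h after dosing. Bidirectional curve fitting against DMSO negative control; SRB total-protein staining in parallel cultures gauged cytotoxicity.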

[6] = read-out: Plasminogen activator inhibitor-1 (PAI1), SERPINE1 (gene 5054); assay: BSK_BE3C_PAI1: BioMAP Diversity Plus: BE3C Assay for Plasminogen activator inhibitor-1 (PAI1) Biomarker Activity (AID 2283037); conditions: primary human bronchial epithelial cells; actives raise or lower the signal
In short: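 Primary human bronchial epithelial cells (BE3C system) exposed 24 h; PAI-1 quantified by ELISA. Parallel sulforhodamine B staining of total protein flags cytotoxicity. Bidirectional fit versus DMSO.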

[7] = read-out: urokinase plasminogen activator (uPA), PLAU (gene 5328); assay: BSK_BE3C_uPA: BioMAP Diversity Plus: BE3C Assay for urokinase plasminogen activator (uPA) Biomarker Activity (AID 2283038); conditions: primary human bronchial epithelial cells; actives raise or lower the signal
In short: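 ELISA read-out of uPA in human lung primary bronchial epithelial cultures, 24 h post-dosing. Gain or loss of signal fitted bidirectionally relative to DMSO baseline; cytotoxicity checked in parallel cultures via SRB total protein stain.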

[8] = read-out: Urokinase-type plasminogen activator receptor (uPAR), PLAUR (gene 5329); assay: BSK_BE3C_uPAR: BioMAP Diversity Plus: BE3C Assay for Urokinase-type plasminogen activator receptor (uPAR) Biomarker Activity (AID 2283039); conditions: primary human bronchial epithelial cells; actives raise or lower the signal
In short: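 Primary human bronchial epithelial cells dosed for 24 h; uPAR quantified by ELISA with bidirectional fitting against DMSO. Overt cytotoxicity assessed in parallel cultures by SRB total-protein staining (0.1% SRB, 560 nm).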

[9] = read-out: Interleukin-6 (IL6), IL6 (gene 3569); assay: BSK_CASM3C_IL6: BioMAP Diversity Plus: CASM3C Assay for Interleukin-6 (IL6) Biomarker Activity for (AID 2283040); conditions: primary human coronary artery smooth muscle cells; actives raise or lower the signal
[10] = read-out: Tissue plasminogen activator (tPA), PLAT (gene 5327); assay: BSK_BE3C_tPA: BioMAP Diversity Plus: BE3C Assay for Tissue plasminogen activator (tPA) Biomarker Activity (AID 2283041); conditions: primary human bronchial epithelial cells; actives raise or lower the signal
In short: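 Primary human bronchial epithelial cells in the BE3C system, exposed to compound for 24 h. tPA was quantified by ELISA; DMSO served as baseline, with gain or loss of signal fitted. Cytotoxicity checked in parallel cultures by SRB total-protein staining.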

[11] = read-out: Interleukin-8 (IL8), CXCL8 (gene 3576); assay: BSK_CASM3C_IL8: BioMAP Diversity Plus: CASM3C Assay for Interleukin-8 (IL8) Biomarker Activity (AID 2283042); conditions: primary human coronary artery smooth muscle cells; actives raise or lower the signal;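 note: IL-8 protein level quantified by ELISA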
[12] = read-out: Human Leukocyte Antigen - DR isotype (HLADR), HLA-DRA (gene 3122); assay: BSK_CASM3C_HLADR: BioMAP Diversity Plus: CASM3C Assay for Human Leukocyte Antigen - DR isotype (HLADR) Biomarker Activity (AID 2283043); conditions: primary human coronary artery smooth muscle cells; actives raise or lower the signal;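 note: cell-surface HLA-DR protein level quantified by ELISA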
[13] = read-out: Macrophage colony-stimulating factor (MCSF), CSF1 (gene 1435); assay: BSK_CASM3C_MCSF: BioMAP Diversity Plus: CASM3C Assay for Macrophage colony-stimulating factor (MCSF) Biomarker Activity (AID 2283044); conditions: primary human coronary artery smooth muscle cells; actives raise or lower the signal;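 note: M-CSF protein amount quantified by ELISA after 24 h exposure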
[14] = read-out: Low-density lipoprotein receptor (LDLR), LDLR (gene 3949); assay: BSK_CASM3C_LDLR: BioMAP Diversity Plus: CASM3C Assay for Low-density lipoprotein receptor (LDLR) Biomarker Activity (AID 2283045); conditions: primary human coronary artery smooth muscle cells; actives raise or lower the signal;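 note: LDLR protein level on the cell surface quantified by ELISA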
[15] = read-out: Monocyte Chemoattractant Protein-1 (MCP1), CCL2 (gene 6347); assay: BSK_CASM3C_MCP1: BioMAP Diversity Plus: CASM3C Assay for Monocyte Chemoattractant Protein-1 (MCP1) Biomarker Activity (AID 2283046); conditions: primary human coronary artery smooth muscle cells; actives raise or lower the signal;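 note: MCP-1 level quantified by ELISA 24 h after dosing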
[16] = BSK_CASM3C_Proliferation: Cell Proliferation Assessment in the BioMAP Diversity Plus: CASM3C Assay (AID 2283047); conditions: primary human coronary artery smooth muscle cells;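 note: sulforhodamine B total protein stain as relative cell number at 560 nm; sub-confluent cells exposed 48 h before staining; fitted both ways against DMSO so gain or loss of cell number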
[17] = read-out: Monokine induced gamma interferon (MIG), CXCL9 (gene 4283); assay: BSK_CASM3C_MIG: BioMAP Diversity Plus: CASM3C Assay for Monokine induced gamma interferon (MIG) Biomarker Activity (AID 2283048); conditions: primary human coronary artery smooth muscle cells; actives raise or lower the signal;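 note: MIG protein level measured by ELISA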
[18] = read-out: serum amyloid A (SAA), SAA1 (gene 6288); assay: BSK_CASM3C_SAA: BioMAP Diversity Plus: CASM3C Assay for serum amyloid A (SAA) Biomarker Activity (AID 2283049); conditions: primary human coronary artery smooth muscle cells; actives raise or lower the signal;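 note: SAA protein level quantified by ELISA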
[19] = BSK_CASM3C_SRB: Viability Assessment in the BioMAP Diversity Plus: CASM3C Assay (AID 2283050); conditions: primary human coronary artery smooth muscle cells
[20] = read-out: Thrombomodulin, THBD (gene 7056); assay: BSK_CASM3C_Thrombomodulin: BioMAP Diversity Plus: CASM3C Assay for Thrombomodulin Biomarker Activity (AID 2283051); conditions: primary human coronary artery smooth muscle cells; actives raise or lower the signal;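 note: thrombomodulin protein level measured by ELISA 24 h after dosing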

Measured: AC50

O=C(O)c1ccccc1C(c1ccc(O)cc1)c1ccc(O)cc1
active: [1] 31.6 µM | [3] 31.1 µM | [6] 33.4 µM
inactive: [2] | [4] | [5] | [7] | [8] | [9] | [10] | [11] | [12] | [13] | [14] | [15] | [16] | [17] | [18] | [19] | [20]

C=C(C)C(=O)OCCC(F)(F)C(F)(F)C(F)(F)C(F)(F)C(F)(F)C(F)(F)F
inactive: [1] | [2] | [3] | [4] | [5] | [6] | [7] | [8] | [9] | [10] | [11] | [12] | [13] | [14] | [15] | [16] | [17] | [18] | [19] | [20]
active: [9] 20 µM | [10] 3.97 µM | [12] 20 µM | [14] 12.1 µM | [16] 13.5 µM

C[C@@H]1C[C@H]2[C@@H]3CCC4=CC(=O)C=C[C@]4(C)[C@@]3(F)[C@@H](O)C[C@]2(C)[C@@]1(O)C(=O)COP(=O)(O)O
inactive: [1] | [2] | [3] | [4] | [5] | [6] | [7] | [8] | [10] | [12] | [14] | [16] | [17] | [19] | [20]
active: [6] 0.763 µM | [9] 158 nM and 1.34 µM and 690 nM | [10] 478 nM and 416 nM | [11] 176 nM and 1.04 µM and 101 nM | [13] 29.4 nM and 113 nM and 217 nM | [15] 141 nM and 1.58 µM and 720 nM | [16] 0.163 µM | [18] 54.4 nM and 105 nM and 155 nM | [20] 29.4 nM and 100 nM

CC(C)(C)c1ccc(O)c(C(C)(C)C)c1
active: [1] 28.1 µM | [2] 9.93 µM | [3] 31.7 µM | [4] 36.1 µM | [5] 27.8 µM | [6] 31.6 µM | [7] 30.7 µM | [8] 36.3 µM | [9] 13.6 µM | [10] 27.5 µM | [11] 27.2 µM | [12] 9.55 µM | [13] 13.2 µM | [14] 12.3 µM | [15] 13.7 µM | [16] 11.4 µM | [17] 15.3 µM | [18] 12.4 µM | [19] 26.7 µM | [20] 35.9 µM

CCCCCCCCCCCCc1ccccc1S(=O)(=O)O
inactive: [2] | [9] | [11] | [12] | [13] | [14] | [15] | [16] | [17] | [18] | [19] | [20]
active: [1] 8.12 µM | [3] 6.21 µM | [4] 30.1 µM | [5] 8.96 µM | [6] 8.94 µM | [7] 13.9 µM | [8] 14.2 µM | [10] 6.79 µM
